Compounds without any hit were thinned out: in the full panel of roughly 83,000, 20% have a hit.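 Each cell line was grown in a 96-well plate and treated with one concentration of compound for 48 hours. Values below 10 were considered active.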 Values without a mark were called inactive. Active and inactive are the calls of the source.
Key:
Experiment in all cases: NCI-60 one-dose screen, 48 h (100 = growth as untreated, 0 = no growth, -100 = all killed)
DU-145 prostate = conditions: 10 µM unless noted
K-562 leukemia = conditions: 10 µM unless noted
MALME-3M melanoma = conditions: 10 µM unless noted
MDA-MB-231 breast = conditions: 10 µM unless noted
RXF 393 renal = conditions: 10 µM unless noted
SF-268 CNS = conditions: 10 µM unless noted
SF-295 CNS = conditions: 10 µM unless noted
SF-539 CNS = conditions: 10 µM unless noted
UACC-257 melanoma = conditions: 10 µM
HCT-15 colon = conditions: 10 µM unless noted
HT29 colon = conditions: 10 µM unless noted
SNB-19 CNS = conditions: 10 µM unless noted
U251 CNS = conditions: 10 µM unless noted
PC-3 prostate = conditions: 10 µM unless noted
SK-MEL-5 melanoma = conditions: 10 µM unless noted
UACC-62 melanoma = conditions: 10 µM unless noted
LOX IMVI melanoma = conditions: 10 µM unless noted
SK-MEL-28 melanoma = conditions: 10 µM unless noted
M14 melanoma = conditions: 10 µM unless noted
SNB-75 CNS = conditions: 10 µM unless noted

| Compound | growth (DU-145 prostate) | growth (K-562 leukemia) | growth (MALME-3M melanoma) | growth (MDA-MB-231 breast) | growth (RXF 393 renal) | growth (SF-268 CNS) | growth (SF-295 CNS) | growth (SF-539 CNS) | growth (UACC-257 melanoma) [%] | growth (HCT-15 colon) | growth (HT29 colon) | growth (SNB-19 CNS) | growth (U251 CNS) | growth (PC-3 prostate) | growth (SK-MEL-5 melanoma) | growth (UACC-62 melanoma) | growth (LOX IMVI melanoma) | growth (SK-MEL-28 melanoma) | growth (M14 melanoma) | growth (SNB-75 CNS) |
| --- | --- | --- | --- | --- | --- | --- | --- | --- | --- | --- | --- | --- | --- | --- | --- | --- | --- | --- | --- | --- |
| NC(=O)c1c(NC(=O)c2cccc(C(F)(F)F)c2F)sc2c1CCC(=O)C2 | 89.1% | 13.4% | 19.4% | 12.9% | -5.49% (active) | 21.6% | 40% | 0.149% (active) | 12.9 | 7.63% (active) | 8.55% (active) | 18% | 15.9% | 17.9% | -3.83% (active) | 11.1% | 19.2% | 33.9% | – | – |
| Cc1occc1-c1nc2s/c(=C\c3cn(-c4ccccc4)nc3-c3ccccc3)c(=O)n2n1 | 106% | 106% | 101% | 97.8% | – | 101% | 101% | 91.2% | 96 | 99.2% | 101% | 96.8% | 97.1% | 90.6% | 92.4% | 92.1% | 103% | 101% | 100% | 84% |
| O=C1c2c(c3c4cc(O)ccc4oc3c3[nH]c4ccccc4c23)C(=O)N1O | 11.3% | 14.4% | 9.51% (active) | 26% | – | 17.4% | 10.2% | -15% (active) | 22.1 | 15.2% | -64.6% (active) | 16.4% | -3.58% (active) | 12.8% | -76.1% (active) | -53.6% (active) | -67.8% (active) | 19.4% | -4.66% (active) | -8.52% (active) |
| CCC(C)[C@H]1OC(=O)[C@H](C(C)C)N(C)C(=O)[C@@H](C(C)C)OC(=O)[C@H](C(C)C)N(C)C(=O)[C@@H](C(C)CC)OC(=O)[C@H](C(C)C)N(C)C1=O (stereo partly drawn) | 22% | 8.02% (active) | 7.55% (active) | 2.72% (active) | 17.2% | 22.1% | 6.32% (active) | 13.8% | – | 11.4% | 6.93% (active) | 18.1% | 12.5% | 12.1% | -31.5% (active) | – | 7.89% (active) | 32.2% | 17.6% | -2.11% (active) |
| O=C1CC2(CCOCC2)Oc2ncccc21 | 97.7% | 4.49% (active) | -31.6% (active) | 8.5% (active) | 92.8% | 65.2% | 109% | 27.7% | 79.2 | -62.6% (active) | – | 51.4% | 22.3% | 88.7% | 100% | 61.1% | -78.7% (active) | -22.3% (active) | – | 115% |
| CC[C@@](C)(NC(=O)C(C)(C)NC(=O)[C@@H](NC(=O)[C@@H]1CCCN1C(=O)C(C)(C)NC(=O)[C@H](CC(C)C)NC(=O)CNC(=O)C(C)(C)NC(=O)[C@@H](NC(=O)C(C)(C)NC(=O)[C@H](CCC(N)=O)NC(=O)[C@H](C)NC(=O)C(C)(C)NC(=O)[C@H](C)NC(=O)C(C)(C)NC(=O)[C@@H]1CCCN1C(=O)C(C)(C)NC(C)=O)C(C)C)C(C)C)C(=O)N[C@@H](CCC(N)=O)C(=O)N[C@@H](CCC(N)=O)C(=O)N[C@H](CO)Cc1ccccc1 | 30.9% [4.25 µM] | 29.1% [4.25 µM] | -21.3% [4.25 µM] (active) | 32.4% [4.25 µM] | 29.1% [4.25 µM] | 31.6% [4.25 µM] | 86.6% [4.25 µM] | 28.7% [4.25 µM] | – | 98% [4.25 µM] | 17.4% [4.25 µM] | 21% [4.25 µM] | 33.1% [4.25 µM] | 16.2% [4.25 µM] | -39.8% [4.25 µM] (active) | 47.5% [4.25 µM] | 4.55% [4.25 µM] (active) | 27.5% [4.25 µM] | 65.9% [4.25 µM] | – |
| O=S(=O)(NCCCNc1nccc(-n2cnc3ccccc32)n1)c1ccc(F)cc1 | 87.2% | 37.2% | 86.1% | 74.4% | 163% | 86.3% | 70.6% | 86.2% | 66.2 | 82.8% | – | 92.6% | 93.8% | 69.3% | 2.63% (active) | 61.6% | 74% | 97.9% | – | 82.5% |
| COc1ccc(/C=N/Nc2nc(N/N=C/c3ccc(OC)cc3O)nc(N3CCOCC3)n2)c(O)c1 | 57.8% | 28% | 67.6% | 70.3% | -16.2% (active) | 53.8% | 31.3% | 47.3% | 55.8 | 3.39% (active) | – | 69.4% | 45.6% | 35.8% | 40.6% | 69.3% | 45.4% | 37.4% | – | 74.4% |
| CC(=O)NC(C)(C)C(=O)N[C@@H](C)C(=O)NC(C)(C)C(=O)N[C@@H](C)C(=O)NC(C)(C)C(=O)N[C@@H](C)C(=O)N[C@@H](CCC(N)=O)C(=O)NC(C)(C)C(=O)N[C@H](C(=O)NC(C)(C)C(=O)NCC(=O)N[C@@H](CC(C)C)C(=O)NC(C)(C)C(=O)N1CCC[C@H]1C(=O)N[C@H](C(=O)NC(C)(C)C(=O)NC(C)(C)C(=O)N[C@@H](CCC(N)=O)C(=O)N[C@@H](CCC(N)=O)C(=O)N[C@H](CO)CC1CCCCC1)C(C)C)C(C)C | 55.5% [5 µM] | 24.3% [5 µM] | -41.4% [5 µM] (active) | 55.3% [5 µM] | 55.8% [5 µM] | 46.9% [5 µM] | 23.9% [5 µM] | 29.3% [5 µM] | – | 79.2% [5 µM] | 14.1% [5 µM] | 43.8% [5 µM] | 38.5% [5 µM] | 29.8% [5 µM] | -33.6% [5 µM] (active) | 2.45% [5 µM] (active) | 27.1% [5 µM] | -17.1% [5 µM] (active) | 4.76% [5 µM] (active) | – |
| Cc1ccc(NC(=O)c2cccc(CN3CCN(C)CC3)c2)cc1Oc1ccc(-c2[nH]nc3ncnc(N)c23)cc1 | 81.9% | 10.6% | 49.2% | 60.7% | 23.3% | 73.8% | 78% | 62% | 75.4 | 86.1% | – | 81.9% | 64.6% | 72.9% | 76.7% | 73% | 29.9% | 72.9% | – | 66.8% |
| COc1c([C@@H](CC(C)C)OC(C)=O)ccc2c1C(=O)OCc1cc(C)cc(O)c1O2 | 26.7% | 16.9% | 19% | 35.7% | 64.1% | 33% | 31.8% | 55.6% | – | 17.3% | 13.5% | 36.3% | 20.1% | 29.8% | 8.29% (active) | 31.3% | 27.5% | 59.1% | 44.3% | 50.6% |
| Cc1nc(-c2cc3ccccc3c(N3CCN(C)CC3)n2)cs1 | 109% | 91.5% | 96.5% | 90.3% | – | 87.3% | 93.1% | 85.2% | 101 | 92.1% | 96.4% | 90.1% | 96.4% | 86.8% | 95.4% | 90.8% | 84.7% | 107% | 95.4% | 76.2% |
| Nc1nc(N)c2c(n1)NC(c1ccccc1)CC(c1ccc(Nc3nc(NCCO)nc(Nc4ccc(Cl)cc4)n3)cc1)=N2 (stereo not drawn) | 41.6% | -40.7% (active) | -89.6% (active) | 73.3% | – | 76.5% | 46.9% | 71.1% | 113 | -58% (active) | -87.6% (active) | -77.1% (active) | 11.9% | 15.1% | 55.6% | 96.7% | -86.1% (active) | 109% | 81% | 112% |
| COc1ccc2oc3c4[nH]c5ccccc5c4c4c(c3c2c1)C(=O)N(O)C4=O | 101% | 98.3% | 105% | 95.7% | – | 100% | 106% | 98% | 106 | 105% | 104% | 95.2% | 106% | 85.8% | 101% | 94.6% | 116% | 106% | 102% | 89.1% |

— PubChem BioAssay (NCI)
